# Rows were chosen to be rich in hits. Some 13% of all compounds tested hit in one or more screens of this group.
# USP17 inh = blocks human USP17 ubiquitin-rhodamine cleavage; hit rate 6.5% among 47,000; purified USP17, Ub-rhodamine cleavage fluorescence, 3 h; inhibition, % at 50 µM; A8MUK1
# USP8 block = blocks human USP8 ubiquitin-rhodamine cleavage; P40818; purified USP8, Ub-rhodamine cleavage fluorescence, 30 min; hit rate 4.2% among 47,000; inhibition, % at 20 µM
# USP28 block = inhibitors of human USP28 deubiquitinase. Q96RU2. purified USP28, Ub-rhodamine cleavage fluorescence, 30 min. inhibition, % at 25 µM. hit rate 3% among 47,000
# USP30 block = blocks human USP30 ubiquitin-rhodamine cleavage. hit rate 5.3% among 47,000. Q70CQ3. purified USP30, Ub-rhodamine cleavage fluorescence. inhibition, % at 25 µM
# Target sequence (Q70CQ3 whole entry, looked up): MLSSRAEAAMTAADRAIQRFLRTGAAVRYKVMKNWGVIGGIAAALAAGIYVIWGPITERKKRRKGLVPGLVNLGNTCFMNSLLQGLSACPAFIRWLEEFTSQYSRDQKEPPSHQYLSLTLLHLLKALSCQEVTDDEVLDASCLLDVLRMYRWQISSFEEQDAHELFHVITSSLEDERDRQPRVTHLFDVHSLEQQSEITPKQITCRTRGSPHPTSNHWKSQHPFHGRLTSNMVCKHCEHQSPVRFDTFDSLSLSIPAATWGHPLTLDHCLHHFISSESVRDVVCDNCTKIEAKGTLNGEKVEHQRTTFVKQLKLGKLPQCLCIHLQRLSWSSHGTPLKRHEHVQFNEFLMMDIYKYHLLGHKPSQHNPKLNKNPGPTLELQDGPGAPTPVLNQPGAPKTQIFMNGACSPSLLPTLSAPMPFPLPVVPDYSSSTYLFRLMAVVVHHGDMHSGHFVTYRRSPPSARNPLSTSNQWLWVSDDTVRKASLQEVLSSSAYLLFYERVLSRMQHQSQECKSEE
# Hits are given with their value; – = inactive; · = no result given. Cut-off read from the data, not from the text of the source: active = inhibition above about 30%; inactive = the rest.
SMILES,USP17 inh,USP8 block,USP28 block,USP30 block
O=C(c1ccnnc1)N1C[C@H](OCC2CC2)[C@H]2COC[C@H]21,–,–,–,–
O=C1NC2(CCN(S(=O)(=O)c3ccc(F)c(F)c3)CC2)Nc2ccccc21,–,–,–,–
Cc1ccc(-c2cc(=O)n(CC(=O)Nc3ccc(C(C)C)cc3)cn2)cc1,38,34,–,48
Cc1nnc(-c2c(S(=O)(=O)NCc3ccccc3)c(C)n(C)c2C)o1,–,–,–,–
Clc1ccc(Cl)c(-c2nc(-c3cccs3)no2)c1,–,–,–,–
O=C(/C=C1\NCCc2cc3c(cc21)OCCCO3)c1ccc(OC(F)(F)F)cc1,–,53,–,–
Cc1cccc(-n2ccnc(SCC(=O)Nc3ccc(Cl)cc3F)c2=O)c1,76,49,38,49
O=C(c1ccc(Cl)cc1)c1c[nH]cc1-c1c(F)cccc1Cl,32,–,–,54
CCCN1C(=O)Cc2c(C)nc(-c3cccc(F)c3)nc21,–,75,–,–
COc1ccc(-c2cc3n(c2)CCc2cc(OC)c(OC)cc2-3)cc1,–,–,–,–
O=C(Nc1cccc(S(=O)(=O)N2CCCC2)c1)c1ccc(OCC2CCCO2)cc1 (configuration not stated),–,–,36,–
c1ccc(-c2nnn3c2nc(NCC2CCCO2)c2ccccc23)cc1 (configuration not stated),–,–,–,–
O=C(Nc1nc2c(s1)CCC2)C1CCN(S(=O)(=O)c2ccc3c(c2)CCCC3)CC1,–,36,50,–
Cc1ccccc1Cn1c(=O)n(CCCC(=O)N2CCc3ccccc3C2)c(=O)c2ccccc21,–,–,–,47.4
CN1[C@@H](CCC(=O)N2CCOCC2)CNC(=O)[C@@H]2[C@H]1CCN2Cc1ccc(O)cc1,–,–,–,–
Cc1ccc(CNC(=O)CCc2nnc3c(=O)n(-c4cc(C)cc(C)c4)ccn23)cc1,–,–,–,–
CCCCCCCc1cc(OC(=O)c2c(CCCCCCC)cc(O)cc2O[C@@H]2O[C@H](CO)[C@@H](O)[C@H](O)[C@H]2O)cc(O)c1C(=O)O,102.2,99.3,102.0,110.5
O=C(Cn1cnc(-c2noc(-c3cccnc3)n2)c1)NC1CCCC1,–,–,–,–
Cc1ccc(S(=O)(=O)c2cnc3ccc(F)cc3c2N2CCCCCC2)cc1,–,33.2,–,–
O=C(Nc1ccc2c(c1)OCCO2)C(=O)c1cn(CC(=O)N2CCOCC2)c2ccccc12,–,–,–,–
COc1ccccc1/C=C/C(=O)NC(Cc1ccccc1)c1nc2ccccc2[nH]1 (configuration not stated),45,92,–,–
Cc1ccc(COc2cc(C(=O)NCC3CCCO3)c3ccccc3n2)cc1 (configuration not stated),–,–,–,45.7
COc1cccc(CNCc2nc(NCc3cccc(OC)c3)c3c(C)c(C)sc3n2)c1,–,–,37.4,41.7
O=C(CSc1nc2ccccc2[nH]1)Nc1cccc2c1OCCO2,–,–,40.7,–
CCn1cnc2c(-c3ccccc3)cn(CC(=O)Nc3ccc4c(c3)OCO4)c2c1=O,–,–,–,–
SMILES,USP17 inh,USP8 block,USP28 block,USP30 block
COc1cccc(C(=O)Nc2cccn3nc(C)nc23)c1,–,–,–,–
O=C(Nc1ccncc1)c1cc(-n2cnnn2)ccc1Cl,–,–,–,–
CCc1sc(NC(=O)/C=C/c2ccc3c(c2)OCO3)nc1-c1ccccc1,–,–,–,–
O=C(Cn1cnc2ccccc2c1=O)NC(c1ccccc1)c1ccccc1,–,–,–,33
c1ccc2c(-c3nnc(C4CC4)o3)nnc(NCCCN3CCCC3)c2c1,40,–,–,–
CCc1ccc(CN(C)C(=O)c2ccc(NS(=O)(=O)c3ccc(F)c(F)c3)cc2)cc1,–,–,–,41
FC(F)(F)c1cccc(Nc2nc(-c3ccccn3)nc3ccccc23)c1,74,–,88,52
O=C(NCc1ccncc1)c1ccc(Cn2cnc3ccccc3c2=O)o1,–,–,–,–
COc1ccc(-c2nc(-c3ccc(=O)[nH]c3)no2)c(C)c1,–,–,–,–
Cc1cccc(NC(=O)c2c(-c3c(F)cccc3Cl)noc2C)n1,–,–,·,·
COc1cccc(NC(=O)c2ccc(N3C(=O)N4CCc5c([nH]c6ccc(OC)cc56)[C@@]4(C)C3=O)cc2)c1,–,–,–,–
CC1Oc2ccccc2C(=O)N(CC(=O)c2ccc3c(c2)OCCO3)C1=O (configuration not stated),–,–,31,–
Cn1c(CN2CCOCC2)nnc1SCc1ccc(F)cc1,–,–,–,–
COCCNc1nc2c(-c3cccc(C(F)(F)F)c3)nnn2c2ccccc12,–,–,–,32
Cc1ccc(CNc2nc3c(-c4ccc(C)cc4)nnn3c3ccccc23)cc1,–,–,–,–
CC1CC(=O)Nc2ccccc2N1S(=O)(=O)c1ccc(C#N)cc1 (configuration not stated),–,–,–,55
CCn1c(=O)n(CCc2ccccc2)c2cncnc21,–,–,–,–
Clc1ccc2nc(COc3ccccc3Cc3ccccc3)[nH]c2c1,31,63,–,–
CC(=O)c1cc(-c2ccc(F)cc2)n(CC(=O)Nc2cccc(C)c2C)c1C,52,41,–,73
Brc1ccc(Nc2nc(-c3ccccn3)nc3ccccc23)cc1,52,93,93,90
Cc1ccccc1CC(=O)N1C[C@@H]2OCC(=O)N(C3CCOCC3)[C@H]2C1,–,–,–,–
O=C(C[n+]1cc(-c2ccccc2)n2c1CCC2)c1cccc([N+](=O)[O-])c1,–,–,–,31
COc1ccc(-c2nc3n(n2)C(c2cccc(O)c2)C2=C(CCCC2=O)N3)cc1 (configuration not stated),51,–,–,–
COc1cc(Cl)ccc1Nc1ncc(C(=O)Nc2ccc3c(c2)OCO3)c2ccccc12,–,39,–,–
COc1ccc(-n2nnnc2-c2ccc(S(C)(=O)=O)cc2Cl)cc1,–,–,–,–
Cc1[nH]c2ccccc2c1C1N(Cc2ccccc2)CCN1Cc1ccccc1,·,–,–,–
COC(=O)c1ccccc1NC(=O)COC(=O)CCc1ccccc1,–,34.8,–,–
CC(C)CC(C(=O)N1CCN(c2ccccc2F)CC1)N1Cc2ccccc2C1=O (configuration not stated),–,–,–,–
Cc1nc2ccc(C(=O)Nc3cc(Cl)cc4cccnc34)cc2nc1C,63.5,86.7,–,–
Cc1nc(-c2cccc(NC(=O)c3ccccc3F)c2)no1,–,–,–,–

# Screens from PubChem.
